NCOA2 inhibitor: human SRC2 (NCOA2) inhibition; HEK293 GAL4-SRC2 luciferase reporter, luminescence; inhibition, % at 9 µM; hit rate 0.17% among 370,000;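 active = inhibition above the mean inhibition of all tested compounds plus 3 SD, set per campaign, cut at about 52% in these data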
Target sequence (Q15596 whole entry, looked up, the tested form may be a part): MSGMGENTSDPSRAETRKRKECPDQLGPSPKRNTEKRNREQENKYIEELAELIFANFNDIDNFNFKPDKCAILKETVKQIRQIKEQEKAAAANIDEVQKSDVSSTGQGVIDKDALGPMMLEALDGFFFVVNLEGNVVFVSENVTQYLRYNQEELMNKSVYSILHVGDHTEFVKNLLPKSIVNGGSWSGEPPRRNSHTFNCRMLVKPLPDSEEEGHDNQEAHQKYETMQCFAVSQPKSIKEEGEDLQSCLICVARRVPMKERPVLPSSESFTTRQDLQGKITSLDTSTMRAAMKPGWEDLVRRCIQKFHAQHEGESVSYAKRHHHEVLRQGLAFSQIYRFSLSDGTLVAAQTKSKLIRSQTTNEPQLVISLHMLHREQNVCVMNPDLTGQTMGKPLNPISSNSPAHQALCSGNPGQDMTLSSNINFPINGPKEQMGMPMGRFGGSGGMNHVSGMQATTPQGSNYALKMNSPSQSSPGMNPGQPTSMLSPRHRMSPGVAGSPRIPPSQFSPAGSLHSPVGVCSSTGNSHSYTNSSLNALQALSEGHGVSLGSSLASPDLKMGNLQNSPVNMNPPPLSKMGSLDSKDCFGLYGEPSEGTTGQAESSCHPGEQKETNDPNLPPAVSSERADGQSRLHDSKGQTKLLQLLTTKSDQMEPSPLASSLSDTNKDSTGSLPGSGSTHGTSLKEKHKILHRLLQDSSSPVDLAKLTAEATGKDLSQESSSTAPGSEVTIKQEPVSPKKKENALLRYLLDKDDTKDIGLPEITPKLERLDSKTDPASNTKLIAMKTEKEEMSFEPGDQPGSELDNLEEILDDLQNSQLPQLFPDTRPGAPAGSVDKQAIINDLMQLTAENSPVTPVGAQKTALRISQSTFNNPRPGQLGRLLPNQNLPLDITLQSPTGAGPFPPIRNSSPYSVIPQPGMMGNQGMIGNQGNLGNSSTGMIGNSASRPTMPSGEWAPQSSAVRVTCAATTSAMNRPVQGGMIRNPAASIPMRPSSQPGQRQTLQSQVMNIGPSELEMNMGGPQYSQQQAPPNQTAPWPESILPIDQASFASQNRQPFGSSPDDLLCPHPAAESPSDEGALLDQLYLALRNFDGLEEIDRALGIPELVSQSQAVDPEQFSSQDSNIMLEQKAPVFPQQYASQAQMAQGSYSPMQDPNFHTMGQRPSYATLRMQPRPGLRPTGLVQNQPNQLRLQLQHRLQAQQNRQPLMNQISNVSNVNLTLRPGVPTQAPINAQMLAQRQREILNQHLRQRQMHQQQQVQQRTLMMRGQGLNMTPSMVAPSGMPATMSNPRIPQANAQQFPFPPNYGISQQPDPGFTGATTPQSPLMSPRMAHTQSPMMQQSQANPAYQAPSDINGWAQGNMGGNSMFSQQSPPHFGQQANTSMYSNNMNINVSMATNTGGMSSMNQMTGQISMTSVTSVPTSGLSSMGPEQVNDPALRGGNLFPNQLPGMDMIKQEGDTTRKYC
NCOA1 inh: inhibitors of human steroid receptor coactivator 1 (SRC1); AID 588354; inhibition, % at 3.6 µM; hit rate 0.12% among 360,000; HEK293 GAL4-SRC1 luciferase reporter, luminescence;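 active = inhibition above the campaign mean plus 3 SD, with each screening campaign given its own cutoff, cut at about 60% in these data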
Gli-Sufu antag: blocks Gli-Sufu signaling in a luciferase reporter | hit rate 0.74% among 340,000 | AID 588413 | Sufu-KO-LIGHT fibroblasts, Gli luciferase reporter luminescence | inhibition, % at 5 µM;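 active = inhibition above about 55%, limit read from the data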
LRH-1 inv ag: suppresses constitutive activity of human LRH-1; HEK293T StAR-luciferase reporter, LRH-1 transfected, 24 h; inhibition, % at 3.6 µM; hit rate 0.13% among 360,000; AID 602396;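 active = inhibition above the mean inhibition of all tested compounds plus 3 SD, cut at about 73% in these data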
COUP-TFII inh: inhibitors of human COUP-TFII (NR2F2); P24468; inhibition, % at 8.6 µM; HEK293T NGFI-A luciferase reporter, luminescence; hit rate 0.7% among 370,000;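 active = inhibition above a per-plate cutoff, mean inhibition of test wells between control levels plus 3 SD, cut at about 38% in these data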;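 also: cells cotransfected with COUP-TFII expression vector driving the NGFI-A reporter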
NCOA3 inh: human NCOA3 inhibition; Q9Y6Q9; HEK293 GAL4-SRC3 luciferase reporter, luminescence; inhibition, % at 3.6 µM; hit rate 0.17% among 360,000;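 active = inhibition above a per-campaign cutoff, the mean of all compounds plus 3 SD, cut at about 60% in these data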;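 also: higher means less SRC3-driven luciferase light from the GAL4 reporter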
VP16 Luc counter: counter-screen for COUP-TFII antagonists: inhibitors of VP16; hit rate 25% among 2,500; shares compounds with COUP-TFII inh; inhibition, % at 8.5 µM; HEK293 Gal4-VP16 luciferase reporter, luminescence; in the data active = inhibition above about 13%
COUP-TFII conf: confirmation of human COUP-TFII (NR2F2) inhibitors; shares compounds with COUP-TFII inh; HEK293 NGFI-A luciferase reporter, luminescence; inhibition, % at 8.5 µM; hit rate 45% among 2,500; AID 687008;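 active = mean inhibition over three repeats above a set limit taken from the earlier primary screen, cut at about 38% in these data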
Numbers stand for hits; – = inactive; · = no result shown. Most compounds without a hit are left out; they make up all but 1.3% or so of the library.

SMILES | NCOA2 inhibitor | NCOA1 inh | Gli-Sufu antag | LRH-1 inv ag | COUP-TFII inh | NCOA3 inh | VP16 Luc counter | COUP-TFII conf
Cc1ccccc1C(=O)NCCN1CCC2(CC1)C(=O)NCN2c1ccccc1 | – | · | · | · | – | · | · | ·
CCCCn1nnnc1C(c1ccccc1)N1CCC2(CC1)C(=O)NCN2c1ccccc1 (centres undefined) | – | – | · | – | – | – | · | ·
CC1CC(C)(O)CC(C(O)CC2CC(=O)NC(=O)C2)C1=O (centres undefined) | 72 | 94 | 84 | 98 | 87 | 93 | – | 75
Clc1cc(Cl)cc(CN2Cc3ccccc3-n3nncc3C2)c1 | – | · | · | · | – | · | · | ·
CC(N)C(=O)NC1C2C(=C(O)CC(O)C2O)C(=O)OC1(C)C(Cl)Cl (centres undefined) | 64 | 93 | 76 | 97 | 76 | 91 | – | 57
O=C1C(=O)c2ccccc2-c2ccccc21 | 95 | 95 | – | 103 | 109 | 95 | 96 | 110
Fc1ccc2nc(-c3ccc(CN4CCC(n5nnc6ccccc65)CC4)cc3)c(-c3ccccc3)nc2c1 | – | · | · | · | – | · | · | ·
CN1/C(=C\C=C2C(=O)NC(=O)NC2=O)C(C)(C)c2ccccc21 | – | – | – | – | – | – | · | ·
C=Cc1cc(OC)c2c(c1)c(=O)oc1c2cc(OC)c2c(O)ccc(C3OC(C)C(O)C(C)(O)C3O)c21 (centres undefined) | 66 | – | – | – | 59 | – | 24 | –
CC1(C)C[C@H]2C=C(C=O)[C@]3(C=O)C[C@]3(C)[C@H]2C1 | – | – | – | – | – | – | · | ·
COc1ccc(CCNCc2cc(OC)cc(OC)c2)cc1 | – | – | · | – | – | – | · | ·
C[C@H]1CCC[C@H](O)CCCCCc2cc(O)cc(O)c2C(=O)O1 | – | – | – | – | – | – | · | ·
C[C@]12CC[C@H](O)C[C@H]1CC[C@@H]1[C@@H]2CC[C@]2(C)[C@@H](C3=CC(=O)OC3)CC[C@]12O | – | 83 | – | 102 | 77 | 85 | 47 | 74
CC1CCC/C=C/C2CC(O)CC2C(O)/C=C/C(=O)O1 (centres undefined) | – | – | 88 | 77 | 59 | – | – | –
CC(C)c1oc(=O)cc2c1[C@@H](O)[C@H]1OC(=O)[C@@]3(C)CC[C@@H](O)[C@@]2(C)C13 (some centres undefined) | – | – | – | – | 42 | 62 | – | –
O=[N+]([O-])c1ccc(N2CCNCC2)c(Cl)c1 | – | – | – | – | – | – | · | ·
COC(=O)C1CC(OC(C)=O)C(=O)[C@H]2C1(C)CC[C@H]1C(=O)OC(c3ccoc3)CC12C (some centres undefined) | – | · | · | · | – | · | · | ·
CC1=CC2OC3CC4OC(=O)C=CC=CC(=O)OCCC(C)C(O)C(=O)OCC2(CC1)C4(C)C31CO1 (centres undefined) | 71 | 95 | 92 | 99 | 90 | 94 | 17 | 87
C[C@]12CC[C@H](O)C[C@H]1CC[C@@H]1[C@@H]2C[C@@H](O)[C@]2(C)[C@@H](C3=CC(=O)OC3)CC[C@]12O | – | – | – | 103 | 81 | 75 | 29 | 58
COC1C(O)C(C)OC(OC2CCC3(C)C(CCC4C3C(O)CC3(C)C(C5=CC(=O)OC5)CCC43O)C2)C1O (centres undefined) | 58 | 87 | – | 101 | 77 | 90 | 54 | 79
COP(=S)(OC)SCn1nnc2ccccc2c1=O | – | – | – | – | – | – | · | ·
CC12CCC(O)CC1CCC1C2CCC2(C)C(C3=CC(=O)OC3)CCC12O (centres undefined) | – | 82 | – | 99 | 72 | 84 | 45 | 72
CCN1/C(=C/C=C/C2=[N+](CC)c3ccccc3C2(C)C)C(C)(C)c2ccccc21 | – | 72 | · | 98 | 92 | 82 | 42 | 90
COc1ccc(OC(=O)N(C)C[C@H]2OCc3cnnn3CCCC(=O)N([C@@H](C)CO)C[C@@H]2C)cc1 | – | · | · | · | – | · | · | ·
CC(=O)OC1CC(OC2C(O)CC(OC3C(O)CC(OC4CCC5(C)C(CCC6C5CC(O)C5(C)C(C7=CC(=O)OC7)CCC65O)C4)OC3C)OC2C)OC(C)C1OC1OC(CO)C(O)C(O)C1O (centres undefined) | 61 | 87 | – | 103 | 79 | 90 | 52 | 76
SMILES | NCOA2 inhibitor | NCOA1 inh | Gli-Sufu antag | LRH-1 inv ag | COUP-TFII inh | NCOA3 inh | VP16 Luc counter | COUP-TFII conf
COc1ccccc1N1CCN(Cc2ccccc2)CC1 | – | – | – | – | – | – | · | ·
O=C(Nc1ccccc1)c1cccn(Cc2ccccc2)c1=O | – | – | – | – | – | – | · | ·
CC(C)c1oc(=O)cc2c1[C@@H](O)[C@H]1OC(=O)[C@@]3(C)C[C@@H](O)[C@@H](O)[C@@]2(C)C13 (some centres undefined) | – | – | – | 92 | 41 | 76 | – | –
O[C@@H]1CCCN2CCc3c([nH]c4ccccc34)[C@H]12 | – | – | – | – | – | – | · | ·
O=C(Nc1ccncc1)c1cccn(Cc2ccccc2)c1=O | – | – | – | – | 66 | – | – | 51
COc1ccc(-c2cc(-c3ccccc3)[n+](C)c(-c3ccccc3)c2)cc1 | – | – | – | 74 | 46 | 70 | 16 | 53
C=C1C(=O)O[C@@H]2C[C@@H](C)[C@@H]3C=CC(=O)[C@@]3(C)[C@@H](OC(=O)CC(=O)O[C@H]3[C@@H]4C(=C)C(=O)O[C@@H]4C[C@@H](C)[C@@H]4C=CC(=O)[C@]43C)[C@H]12 | 94 | 66 | 93 | 87 | 98 | 74 | 96 | 109
CCCOC(=O)c1ccc(-[n+]2c(-c3ccccc3)cc(-c3ccccc3)cc2-c2ccccc2)cc1 | – | – | – | – | 55 | – | 23 | 48
CC(C)(O)/C=C/C(=O)C(C)(O)C1C(O)CC2(C)C3CC=C4C(C=C(O)C(=O)C4(C)C)C3(C)C(=O)CC12C (centres undefined) | 75 | – | 89 | – | 44 | 67 | 61 | 65

Assay outcomes: PubChem, several laboratories
